Measured values taken from PubChem BioAssay AID1259418 (Broad Institute, 2018).
Hit rate of the full screen: of about 3,400 compounds, about 840 (25%) were called active. Another 11% or so got no clear call; they are omitted.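 How the source made its calls: active means fitted half-maximal concentration of signal decrease at or below twice the sample's top tested concentration; inconclusive means flat curve between -70 and -30 percent, or poor fit; inactive means flat within 30 percent, signal rise, or potency above limit.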 Only a sample is shown. Results with a measured potency or affinity are listed apart.

assay: inhibitors of Toxoplasma growth in IFN-γ-primed HeLa – cell-based, ME49Luc, luciferase, 72 h, dose response (AID 1259418); conditions: T. gondii ME49Luc in IFN-y HeLa, active compounds read low, -100% = high-dose IFN-γ control wells; at 19.5 µM unless noted

Compound | max activity
CN1C(=O)CCc2cc(NC(=O)C3CCCCC3)ccc21 | 40.8% (inactive)
CN1C(=O)CCc2cc(NC(=O)C3CCC3)ccc21 | 8.04% (inactive)
COc1ccc(-c2nc(Nc3cc(OC)c(OC)c(OC)c3)c3ccccc3n2)cc1 | -9.87% [at 0.16 µM] (inactive)
O=C(CCC1N=C2c3ccccc3N=C(SCc3cc(=O)n4cc(Cl)ccc4n3)N2C1=O)NCc1ccc2c(c1)OCO2 (stereo not drawn) | -18.4% [at 10 µM] (inactive)
CCCCN(C)C(=O)Cn1c(=O)c(S(=O)(=O)c2ccccc2)cc2cc(C)ccc21 | -7.02% [at 0.35 µM] (inactive)
COc1ccc(C(=O)N2CCC3(CC2)Nc2ccc(C)c(C)c2-n2cccc23)cc1 | 7.01% [at 0.68 µM] (inactive)
Cc1ccc(S(=O)(=O)N2CCC(C(=O)NCCc3csc(-c4ccccc4)n3)CC2)cc1C | 12.1% [at 1.35 µM] (inactive)
Cc1ccc(S(=O)(=O)N2CCC(C(=O)NCCc3csc(-c4ccccc4)n3)CC2)c(C)c1 | 19.2% [at 0.35 µM] (inactive)
O=C(NCCc1csc(-c2ccccc2)n1)C1CCN(S(=O)(=O)c2ccccc2F)CC1 | 8.96% [at 0.16 µM] (inactive)
CCS(=O)(=O)N1CCC(C(=O)NCCc2csc(-c3ccccc3)n2)CC1 | -17% (inactive)
COc1ccc(-c2nc3c(s2)CN(C(=O)Nc2ccccc2C(F)(F)F)CC3)cc1 | 102% (inactive)
Cc1nc(Nc2ccc(F)cn2)sc1C(=O)N1CCC(C(N)=O)(N2CCCCC2)CC1 | 6.22% (inactive)
COc1ccccc1NC(=O)Nc1ccc(-c2nc(-c3cccc(Br)c3)co2)cc1 | 8.23% (inactive)
Cc1ccc2c(c1)cc(S(=O)(=O)c1ccccc1)c(=O)n2CC(=O)NCCC(C)C | -4.39% [at 5 µM] (inactive)
COc1ccc(-c2nc(N3CCN(c4cccc(Cl)c4)CC3)c3ccccc3n2)cc1 | -7.34% [at 10 µM] (inactive)
COC(=O)c1ccccc1NC(=O)N1CCN(Cc2nc(-c3cccc(Cl)c3)oc2C)CC1 | 3.54% [at 2.6 µM] (inactive)
COc1ccccc1NC(=O)CN1CCC2(CC1)N=C(c1ccc(Cl)cc1)C(=O)N2 | -13.9% [at 1.35 µM] (inactive)
Cc1ccc(C)c(-c2coc(-c3ccc(NC(=O)CC(C)C)cc3)n2)c1 | -23% [at 10 µM] (inactive)
COc1ccc(-c2nc(CSc3nc4c(c(=O)[nH]3)CN(Cc3ccccc3)CC4)c(C)o2)cc1 | 9.43% [at 1.35 µM] (inactive)
Cn1cnc2c1C(C(=O)O)CN(C(=O)c1ccsc1)C2 (stereo not drawn) | 44.9% (inactive)
C=CCN1CCC2(CC1)CC(NCc1ccc(C)s1)c1ccccc1O2 (stereo not drawn) | -7.33% [at 1.2 µM] (inactive)
CCCCCNC(=O)CC1Nc2c3ccccc3nc(=S)n2C1=O (stereo not drawn) | -10.3% [at 10 µM] (inactive)
O=C(CC1Nc2c3ccccc3nc(=S)n2C1=O)NCc1ccccc1 (stereo not drawn) | 26.5% [at 2.6 µM] (inactive)
O=C(CC1Nc2c3ccccc3nc(=S)n2C1=O)NCc1ccc(F)cc1 (stereo not drawn) | 15.6% [at 0.16 µM] (inactive)

Compound | max activity
O=C(CC1Nc2c3ccccc3nc(=S)n2C1=O)NCc1ccc(Cl)cc1 (stereo not drawn) | 15.8% (inactive)
O=C(CCC1Nc2c3ccccc3nc(=S)n2C1=O)NCCN1CCN(c2cccc(Cl)c2)CC1 (stereo not drawn) | 7.2% [at 5 µM] (inactive)
O=C(CCC1Nc2c3ccccc3nc(=S)n2C1=O)NCCN1CCN(c2ccccc2)CC1 (stereo not drawn) | 19.8% [at 0.16 µM] (inactive)
COc1ccccc1CNC(=O)CC1Nc2c3ccccc3nc(=S)n2C1=O (stereo not drawn) | 46.9% [at 0.16 µM] (inactive)
CCCCNC(=O)CC1Nc2c3ccccc3nc(=S)n2C1=O (stereo not drawn) | -20.7% [at 10 µM] (inactive)
CCc1nc(OCC(=O)Nc2ccc(Br)cc2)c2ccccc2n1 | 33.9% [at 0.68 µM] (inactive)
CCc1onc(C)c1C1CCCN1C(=O)Cn1nc(C(F)(F)F)c2c1CCCC2 (stereo not drawn) | 9.22% [at 2.6 µM] (inactive)
CN(C)S(=O)(=O)N1C[C@@H]2CN(Cc3ccoc3)CCO[C@H]2C1 | 25.4% (inactive)
Cc1cnc(N2Cc3nccn3CC(CN3CCCC3)C2)nc1 (stereo not drawn) | 46.2% (inactive)
COc1ccc(-c2nc3c(s2)CN(C(=O)Nc2cc(C)ccc2C)CC3)cc1 | 75% (inactive)
CCOc1ccc(-c2nc(CN(c3ccccc3OC)S(=O)(=O)c3ccc(C)cc3)c(C)o2)cc1 | 17.2% [at 0.68 µM] (inactive)
COc1ccccc1N(Cc1nc(-c2ccc(OC(C)C)cc2)oc1C)S(=O)(=O)c1ccccc1 | -5.99% [at 1.35 µM] (inactive)
CCOc1ccccc1N(Cc1nc(-c2cccc(C)c2)oc1C)S(=O)(=O)c1ccccc1 | 3.42% [at 0.68 µM] (inactive)
COc1ccc(-c2nc(CN(c3ccccc3OC)S(=O)(=O)c3ccccc3)c(C)o2)cc1 | 24.5% [at 10 µM] (inactive)
CCOc1ccccc1CNc1nc(-c2ccc(OC)cc2)nc2ccccc12 | -11.7% [at 0.35 µM] (inactive)
NC(=O)C1(N2CCCCC2)CCN(c2ncc(NC(=O)c3ccccc3)cc2C(=O)O)CC1 | 14.4% [at 0.16 µM] (inactive)
Cc1cccc(N2CCN(c3nc(-c4ccc(Cl)cc4)nc4ccccc34)CC2C)c1 (stereo not drawn) | -29% [at 0.35 µM] (inactive)
Cc1ccc2c(c1C)-n1cccc1C1(CCN(C(=O)c3cccc(Br)c3)CC1)N2 | -13.6% [at 1.35 µM] (inactive)
Cc1nc(OCC(=O)Nc2ccc(Cl)cc2Cl)c2ccccc2n1 | 23% [at 5 µM] (inactive)
Cc1ccc(-c2coc(-c3ccc(NC(=O)C(C)C)cc3)n2)c(C)c1 | -33.6% [at 5 µM] (inactive)
Cc1ccc(-c2coc(-c3ccc(NC(=O)Nc4ccccc4F)cc3)n2)cc1 | 86.4% [at 10 µM] (inactive)
Cc1oc(-c2ccccc2)nc1Cn1nnc(-c2nc(-c3ccc(C(F)(F)F)cc3)no2)c1C | 47.1% (inactive)
CN(C)C(=O)COCC1CN(S(C)(=O)=O)Cc2nnn(C)c21 (stereo not drawn) | 28% (inactive)
Cc1csc(-c2cc(S(=O)(=O)N3CCC(Cc4ccccc4)CC3)c(C)s2)n1 | -11.8% [at 0.16 µM] (inactive)
